# In the library only some 0.64% were active in any assay of this set; here they are far more common.
# TR SRC2 fluor cs: counter-screen for TRb-SRC2 inhibitors: fluorescence interference; hit rate 0.29% among 280,000; AID 1479; TRb/SRC2 Texas Red total fluorescence interference; Potency, µM (series often up to 106 µM), for inactives: top-dose fluorescence change, negative = quenching; active means well fitted curve in either direction with a large enough effect; inconclusive means small, poorly fitted or top-dose-only effect
#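 Human TRb ligand-binding domain at 0.6 uM with 20 nM Texas Red SRC2 peptide in Tris buffer containing 1 uM T3 and 5% DMSO, incubated with compound 5 h at ambient temperature. Total fluorescence (555/632 nm) calculated as parallel + 2 × perpendicular.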
# BLM inh: Bloom syndrome helicase (human) inhibition. Potency, µM (titrated, usually from 56.1 µM), without a hit: top-dose activity change, negative = inhibition, most hits filed as inhibitors. hit rate 0.2% among 350,000. AID 2528. recombinant BLM DNA unwinding, fluorescence dequenching. P54132;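 further: plate controls were vehicle for no effect and no enzyme for full effect; nearly all actives have a fitted effect of over 35% in size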
# Target sequence (P54132 whole entry, looked up): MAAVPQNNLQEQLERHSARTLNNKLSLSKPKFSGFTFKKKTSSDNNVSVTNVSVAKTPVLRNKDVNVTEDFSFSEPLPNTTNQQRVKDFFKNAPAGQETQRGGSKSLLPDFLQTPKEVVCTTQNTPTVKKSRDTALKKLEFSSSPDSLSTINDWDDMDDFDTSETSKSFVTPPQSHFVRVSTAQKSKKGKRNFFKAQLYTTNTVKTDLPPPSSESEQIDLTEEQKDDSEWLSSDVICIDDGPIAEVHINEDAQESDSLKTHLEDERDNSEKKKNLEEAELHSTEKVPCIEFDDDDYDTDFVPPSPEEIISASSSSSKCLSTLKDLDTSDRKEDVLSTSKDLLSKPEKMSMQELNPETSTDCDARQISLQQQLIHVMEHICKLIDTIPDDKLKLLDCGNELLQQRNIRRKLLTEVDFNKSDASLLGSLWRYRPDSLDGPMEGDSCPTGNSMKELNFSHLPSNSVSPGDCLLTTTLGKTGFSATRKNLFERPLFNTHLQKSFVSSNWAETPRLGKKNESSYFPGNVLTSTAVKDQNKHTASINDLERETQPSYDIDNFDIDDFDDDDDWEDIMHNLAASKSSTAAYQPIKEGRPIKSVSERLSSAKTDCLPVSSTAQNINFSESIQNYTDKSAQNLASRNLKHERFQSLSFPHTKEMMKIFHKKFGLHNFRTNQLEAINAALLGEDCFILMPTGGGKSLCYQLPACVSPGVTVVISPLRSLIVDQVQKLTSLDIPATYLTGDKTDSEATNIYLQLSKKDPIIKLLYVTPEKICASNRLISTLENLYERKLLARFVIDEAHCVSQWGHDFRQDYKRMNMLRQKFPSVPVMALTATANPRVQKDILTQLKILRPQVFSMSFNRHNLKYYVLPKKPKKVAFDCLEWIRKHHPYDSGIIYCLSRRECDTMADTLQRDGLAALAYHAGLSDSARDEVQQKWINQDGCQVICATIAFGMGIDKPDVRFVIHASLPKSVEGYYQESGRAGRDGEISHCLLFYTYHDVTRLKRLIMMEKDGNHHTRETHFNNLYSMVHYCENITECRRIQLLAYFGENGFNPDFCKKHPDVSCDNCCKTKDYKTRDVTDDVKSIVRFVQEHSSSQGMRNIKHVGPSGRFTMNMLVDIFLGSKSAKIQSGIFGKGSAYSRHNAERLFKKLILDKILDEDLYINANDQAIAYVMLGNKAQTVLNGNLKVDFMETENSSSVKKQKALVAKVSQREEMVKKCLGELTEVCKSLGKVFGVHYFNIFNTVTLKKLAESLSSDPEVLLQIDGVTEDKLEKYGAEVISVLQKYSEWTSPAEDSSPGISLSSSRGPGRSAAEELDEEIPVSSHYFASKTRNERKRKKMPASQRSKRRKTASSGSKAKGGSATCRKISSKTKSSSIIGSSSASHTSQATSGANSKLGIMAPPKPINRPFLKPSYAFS
# TRb SRC2 PPI: disrupts binding of human TR beta to SRC2. P10828. TRbeta-SRC2 peptide binding, fluorescence polarization; receptor liganded with 1 µM T3. Potency, µM (series often up to 106 µM), without a hit: at the top dose activity change, negative = inhibition, usual class: inhibitors. hit rate 0.065% among 280,000. AID 1469;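 further: plate controls were bound peptide for no effect and peptide without receptor for full effect; nearly all actives have a fitted effect of over 50% in size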
#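 Compounds were added to 0.6 uM TRb ligand-binding domain and 20 nM Texas Red-labeled SRC2 peptide in Tris buffer containing 1 uM T3, incubated 5 hr at ambient temperature, then read by fluorescence polarization.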
# RECQ1 inh-1: inhibitors of human RECQ1 DNA helicase | P46063 | RECQ1 DNA unwinding, red fluorescence kinetic read | Potency, µM (series often up to 57.3 µM), for inactives: top-dose activity, negative = inhibition, most hits filed as inhibitors | hit rate 0.54% among 240,000 | AID 2549;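 further: plate controls were vehicle for no effect and no enzyme for full effect; nearly all actives have a fitted effect of over 30% in size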
#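 50 nM RECQ1T1 preincubated 15 min with compound in Tris pH 8.0 buffer with MgCl2, DTT, Tween-20 and 2.5 ug/ml poly(dI-dC); started with 200 nM TAMRA/BHQ-2 forked duplex and 2 mM ATP. Unwinding read as fluorescence (525/598 nm), two reads 2 h apart.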
# RECQ1 inh conf: confirmation of human RECQ1 helicase inhibitors. hit rate 28% among 610. shares compounds with RECQ1 inh-1. RECQ1 helicase DNA unwinding, fluorescence. Potency, µM (series often up to 229 µM), for the others: at the top dose activity change, negative = inhibition, usual class: inhibitors; further: nearly all actives have a fitted effect of over 45% in size
# ADP FP counter: ADP displacement flagged in RECQ1 inhibitor counter-screen; hit rate 27% among 530; AID 2711; ADP fluorescence polarization displacement counterscreen; shares compounds with RECQ1 inh-1; Potency, µM (highest dose often 228 µM), without a hit: at the top dose activity change, negative = inhibition, usual class: inhibitors; further: nearly all actives have a fitted effect of over 45% in size
# RECQ1 inh-2: RECQ1 helicase inhibition confirmed, round 2. recombinant RECQ1 DNA unwinding, red fluorescence. hit rate 15% among 1,100. AID 504841. shares compounds with RECQ1 inh-1. Potency, µM (titrated, usually from 119 µM), without a hit: at the highest dose activity, negative = inhibition, actives largely listed as inhibitors; further: nearly all actives have a fitted effect of over 50% in size
# * hit, by the source's call; i = inactive; ? = inconclusive; / = no result given; [ ] = dose if it differs, or a comment. Unless noted, the call rests on the fitted dose curve; in most records, active means well fitted curve in the direction sought with a large enough effect; inconclusive means small, poorly fitted or top-dose-only effect, or another doubt; inactive means no such curve, though single readings can be large; an effect the other way counts as inactive or inconclusive. Unless noted, on the % scale 0 is the no-effect control and ±100 the full control effect; potency means the concentration at half of the fitted maximal effect.
SMILES,TR SRC2 fluor cs,BLM inh,TRb SRC2 PPI,RECQ1 inh-1,RECQ1 inh-2,others
COc1ccc(/C=C(/C(=O)c2ccc(Cl)cc2Cl)n2cncn2)cc1,0%,-7%,0%,-1%,/,
CCCCCCCCCCCCCC(=O)OCC(COP(=O)([O-])OCC[N+](C)(C)C)OC(=O)CCCCCCCCCCCCC (centres undefined),/,4%,/,/,/,
O=C1c2ccccc2C(=O)c2c(NCCCN(CCO)CCO)cccc21,20%,16µM*,3%,20µM*,18µM*,
COC(=O)c1ccc(CC(=O)c2c(C)cc(O)cc2O)o1,-6%,-8%,-7%,?,?,
O=C(Nc1ccc([N+](=O)[O-])cc1Cl)c1cc(Cl)ccc1O,-7%,3%,15%,-5%,/,
CCO/C(=C/c1sc2ccc(OC)cc2[n+]1CCCS(=O)(=O)[O-])CC,5%,-1%,-19%,-11%,/,
Cc1nc2cc(-c3ccc(Br)cc3)[nH]n2c(=O)c1Cl,/,-6%,/,/,/,
O=C(c1ccc(F)cc1)n1nc(-c2cccnc2)nc1NCc1ccccc1,-2%,2%,-3%,/,/,
Cc1ccc2nc3sc(C(=O)NCc4ccco4)c(N)c3cc2c1,-6%,-5%,0%,-9%,/,
O=C(Nc1ccccc1)c1cn(-c2ccccc2)nc1-c1ccccc1,-1%,-6%,-10%,/,/,
CN1CCN(S(=O)(=O)c2ccc(NC(=S)NC(=O)C3CCCCC3)cc2)CC1,-1%,-2%,0%,?,-17%,
Cc1cc2nc3ccc(=[N+](C)C)cc-3sc2cc1N,45µM*[fluorescent],16µM*,7.9µM*,16µM*,16µM*,RECQ1 inh conf=3.5µM*;ADP FP counter=7.1µM*
O=C(COc1ccccc1[N+](=O)[O-])N/N=C/C=C/c1ccco1,0%,?,-3%,-22%,/,
Cc1cccc(/C=C/C(=O)c2cc(Br)ccc(=O)c2O)c1,-7%,-17%,-19%,?,?,
O=C(NCc1ccc2c(c1)OCO2)C1CCCN(S(=O)(=O)c2cccnc2)C1 (centres undefined),0%,1%,2%,?,-3%,
COc1cccc2c1C(=O)c1c(O)c3c(c(O)c1C2=O)C[C@@](O)(C(=O)CO)C[C@@H]3OC1C[C@@H](N)[C@H](O)[C@H](C)O1 (some centres undefined),40µM*[fluorescent],28µM*,14µM*,16µM*,/,ADP FP counter=0.4µM*
S=C(NCCSCc1c(Cl)cccc1Cl)Nc1ccccc1,2%,-11%,-13%,13µM*,/,RECQ1 inh conf=4%[114 µM];ADP FP counter=1%[91.9 µM]
COc1ccc(CC(=O)OCC(=O)NCc2ccc(Cl)cc2)cc1,-2%,-8%,-2%,-4%,/,
CCc1nn2c(-c3ccccc3OC)ccnc2c1-c1ccccc1,-1%,-7%,6%,/,/,
CN(C)S(=O)(=O)c1ccc2c(c1)nc(CCC(=O)O)n2C,8%,-5%,-2%,-9%,/,RECQ1 inh conf=20%;ADP FP counter=100µM*
CCNc1ccc2c(Cl)cc(=O)oc2c1,8%,0%,-15%,35µM*,-38%,
N#C/C(=C\c1ccc(C(=O)O)cc1)c1nc2sc3c(c2c(=O)[nH]1)CCCC3,0%,?,7%,25µM*,?,
O=C(CC1N=C2c3ccccc3N=C(SCc3ccc(Cl)cc3)N2C1=O)NCc1ccco1 (centres undefined),3%,-14%,-17%,?,?,
CN(C)C(=O)CSc1ncnc2scc(-c3ccccc3)c12,2%,9%,9%,?,-7%,
CCOc1ccccc1/C=C(\NC(=O)c1ccccc1)C(=O)NCCC(=O)O,-1%,6%,-3%,-16%,/,RECQ1 inh conf=0%;ADP FP counter=2%
SMILES,TR SRC2 fluor cs,BLM inh,TRb SRC2 PPI,RECQ1 inh-1,RECQ1 inh-2,others
O=C1C(C2=NC(C(=O)O)C3C(=O)N(c4ccccc4)C(=O)C23)=C(O)c2ccccc21 (centres undefined),1%,-1%,-6%,-3%,/,RECQ1 inh conf=15%;ADP FP counter=?
O=[N+]([O-])c1ccc(-c2c(O)c3ccccc3c3nc4ccccc4nc23)cc1,4%,-13%,-7%,25µM*,/,RECQ1 inh conf=9%[114 µM];ADP FP counter=?
Cn1nnc(NC(=O)/C=C/c2ccco2)n1,-4%,-2%,-11%,11%,/,
CN1C(=O)C(=C2CCCCCC2)SC1=S,1%,-2%,9%,-1%,/,
Cc1cc(/C=N/Nc2ccc([N+](=O)[O-])cn2)c(C)n1-c1ccc(C(=O)O)cc1,-24%,?,1%,18µM*,/,RECQ1 inh conf=?
Cc1cc(NC(=O)C2CCCN(S(=O)(=O)c3cccc4nonc34)C2)ccc1Br (centres undefined),-1%,0%,3%,/,/,
Cc1ccc(OCC(=O)NCC2(N3CCN(C)CC3)CCCCC2)cc1,7%,-2%,-2%,/,/,
COc1cc(/C=C2\SC(=S)N(NC(=O)c3ccncc3)C2=O)ccc1O,16%,-14%,23%,14µM*,/,RECQ1 inh conf=50µM*;ADP FP counter=79%[91.9 µM]
COc1cc(C(=O)NC(=S)Nc2ccc(N3CCCC3)cc2)cc(OC)c1OC,-4%,-3%,3%,?,-10%,
CCN(c1ccc(C)c(C)c1)S(=O)(=O)c1ccc2c(c1)CCN2C(=O)CCC(=O)O,-8%,-2%,1%,-20%,/,RECQ1 inh conf=15%;ADP FP counter=-11%
CCOC(=O)N1CCC(NC(=O)c2ccc3c(c2)N(Cc2cc(C)ccc2C)C(=O)c2ccccc2S3(=O)=O)CC1,2%,-7%,1%,/,/,
CCOC(=O)c1cnc2c(C)cc(C)cc2c1Nc1cccc(C(=O)O)c1,-21%,-1%,6%,/,/,
O=C(O)CCCCCNC(=O)CCn1cnc2ccccc2c1=O,-2%,-2%,6%,-1%,/,RECQ1 inh conf=5%;ADP FP counter=5%
COc1ccc(S(=O)(=O)/N=C2/NC(=O)/C(=C/c3ccco3)S2)cc1,?,5%,12%,?,-27%,
CCCC1=C/C(=C/c2ccc(-c3ccccc3OC)o2)C(=O)O1,0%,-11%,-1%,22µM*,/,RECQ1 inh conf=?
COc1ccc(-c2nc3ccccc3n3c(-c4cccc(C)c4)c4c(=O)n(C)c(=O)n(C)c4c23)cc1,-15%,-11%,0%,/,/,
CCN1/C(=C/c2cc[n+](CCCS(=O)(=O)[O-])c3ccccc23)Sc2ccccc21,1%,-12%,-3%,?,56µM*,
COc1ccccc1/C=C/C=c1\sc2nc(=O)c(Cc3ccccc3)nn2c1=O,-17%,?,11%,?,?,
C=CCc1cc(C)ccc1OCC(O)CN1CCN(c2ccccc2)CC1 (centres undefined),1%,-2%,-15%,-9%,/,
COc1ccc(OC)c(CNC(=O)c2cc(-c3ccc(Cl)s3)nc3ccccc23)c1,?,-3%,-1%,/,/,
Cc1ccc(C)c(-c2nc3ccc(N)cc3[nH]2)c1,-2%,-6%,4%,?,/,RECQ1 inh conf=16%[114 µM];ADP FP counter=?

# From PubChem
